Experimental data reported in PubChem BioAssay (EPA / NIEHS).
Active and inactive are the calls of the source. How the source made its calls: active means hit-call score of the fitted dose curve at least 0.9, where 1 is the maximum; inactive means score below 0.9.

Legend:
Settings in all cases: mRNA level, 48 h; actives raise or lower the signal
[1] = read-out: Cytochrome P450 3A7 (Homo sapiens) (UniProt P24462); assay: LTEA_HepaRG_CYP3A7: Life Technologies and Expression Analysis (LTEA) Assay for CYP3A7 using HepaRG (AID 2283492)
How it was run: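 Differentiated HepaRG cells in serum-free induction medium exposed 48 h in duplicate to 8-point half-log series from 100 uM top in 0.5% DMSO. CYP3A7 mRNA by qRT-PCR, normalized to ACTB/GAPDH/POLR2A, bidirectional fit versus DMSO.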

CYP3A5 (gene 1577) = assay: LTEA_HepaRG_CYP3A5: Life Technologies and Expression Analysis (LTEA) Assay for CYP3A5 using HepaRG (AID 2283493)
How it was run: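 mRNA induction or loss of CYP3A5 assessed in HepaRG after 48 h dosing, 100 uM top concentration, duplicate wells; TaqMan qRT-PCR with ACTB, GAPDH, POLR2A normalization; 0.5% DMSO as negative control.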

[2] = read-out: Fatty Acid-Binding Protein 1 (FABP1), FABP1 (gene 2168); assay: LTEA_HepaRG_FABP1: Life Technologies and Expression Analysis (LTEA) Assay for Fatty Acid-Binding Protein 1 (FABP1) using HepaRG (AID 2283494)
How it was run: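 HepaRG, 48 h post-plating switched to serum-free induction medium, then dosed 48 h (duplicate, 8 pts, ≤100 uM, 0.5% DMSO). RNA → Fluidigm TaqMan qRT-PCR, FABP1 normed to ACTB/GAPDH/POLR2A. Bidirectional curve fit vs DMSO.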

[3] = read-out: Cytochrome P450 4A22 (Homo sapiens) (UniProt Q5TCH4); assay: LTEA_HepaRG_CYP4A22: Life Technologies and Expression Analysis (LTEA) Assay for Cytochrome P450 4A22 (CYP4A22) using HepaRG (AID 2283495)
How it was run: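 Differentiated HepaRG cells in serum-free induction medium exposed 48 h in duplicate to eight half-log concentrations up to 100 uM in 0.5% DMSO. CYP4A22 mRNA quantified by TaqMan qRT-PCR, normalized to ACTB, GAPDH and POLR2A; bidirectional fit versus DMSO.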

[4] = read-out: Cytochrome P450 7A1 (Homo sapiens) (UniProt P22680); assay: LTEA_HepaRG_CYP7A1: Life Technologies and Expression Analysis (LTEA) Assay for Cytochrome P450 7A1 (CYP7A1) using HepaRG (AID 2283496)
How it was run: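 Gene expression endpoint in human HepaRG liver cells treated for 48 h with test chemicals (up to 100 uM, 0.5% DMSO). Values come from bidirectional concentration-response fitting versus DMSO.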

[5] = read-out: Glutathione S-Transferase (GSTA2), GSTA2 (gene 2939); assay: LTEA_HepaRG_GSTA2: Life Technologies and Expression Analysis (LTEA) Assay for Glutathione S-Transferase (GSTA2) using HepaRG (AID 2283497)
How it was run: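 HepaRG, 48 h dosing, 8-pt half-log CRC from 100 uM, 0.5% DMSO vehicle, n=2; RNA → Fluidigm TaqMan qRT-PCR; GSTA2 vs ACTB/GAPDH/POLR2A; gain/loss fit vs DMSO.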

[6] = read-out: Glutamate-cysteine ligase catalytic (GCLC), GCLC (gene 2729); assay: LTEA_HepaRG_GCLC: Life Technologies and Expression Analysis (LTEA) Assay for Glutamate-cysteine ligase catalytic (GCLC) using HepaRG (AID 2283498)
How it was run: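 Read-out is GCLC transcript level by Fluidigm-based TaqMan qRT-PCR, normalized to three housekeeping genes and fitted in both directions relative to 0.5% DMSO. Human HepaRG cells received chemicals for 48 h, up to 100 uM.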

[7] = read-out: growth arrest and DNA damage 45 (GADD45G), GADD45G (gene 10912); assay: LTEA_HepaRG_GADD45G: Life Technologies and Expression Analysis (LTEA) Assay for growth arrest and DNA damage 45 (GADD45G) using HepaRG (AID 2283499)
How it was run: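 Differentiated human HepaRG cells, 48 h post-plating, exposed 48 h in serum-free induction medium to 8 half-log concentrations (top 100 uM, 0.5% DMSO) in duplicate. GADD45G mRNA measured by Fluidigm TaqMan qRT-PCR, normalized to ACTB, GAPDH, POLR2A; bidirectional fit versus DMSO.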

[8] = read-out: Glutamate-cysteine ligase regulatory (GCLM), GCLM (gene 2730); assay: LTEA_HepaRG_GCLM: Life Technologies and Expression Analysis (LTEA) Assay for Glutamate-cysteine ligase regulatory (GCLM) using HepaRG (AID 2283500)
How it was run: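 Human liver HepaRG cultures receive test chemicals for 48 hours at up to 100 uM in 0.5% DMSO. GCLM expression is measured by qRT-PCR and analysed for increases or decreases against vehicle.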

[9] = read-out: Glutathione S-transferase M3 (GSTM3), GSTM3 (gene 2947); assay: LTEA_HepaRG_GSTM3: Life Technologies and Expression Analysis (LTEA) Assay for Glutathione S-transferase M3 (GSTM3) using HepaRG (AID 2283501)
How it was run: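 Differentiated human HepaRG cells were exposed in duplicate for 48 h in serum-free induction medium, 8 points from 100 uM top in half-log steps, 0.5% DMSO. GSTM3 mRNA was measured by TaqMan qRT-PCR, normalized to ACTB, GAPDH and POLR2A; bidirectional fit versus DMSO.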

[10] = read-out: Heat shock 70 kDa protein 1 (HSPA1A), gene 3303; assay: LTEA_HepaRG_HSPA1A: Life Technologies and Expression Analysis (LTEA) Assay for Heat shock 70 kDa protein 1 (HSPA1A) using HepaRG (AID 2283502)
How it was run: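 HSPA1A induction in human HepaRG liver cells is measured after 48 h of chemical treatment (100 uM maximum, 0.5% DMSO vehicle). Expression comes from qRT-PCR normalized to endogenous controls.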

[11] = read-out: Hypoxia-inducible factor 1-alpha (Homo sapiens) (UniProt Q16665); assay: LTEA_HepaRG_HIF1A: Life Technologies and Expression Analysis (LTEA) Assay for Hypoxia-inducible factor 1 (HIF1A) Trancription factor using HepaRG (AID 2283503)
How it was run: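 HepaRG, 48 h exposure, 8-pt half-log series from 100 uM, 0.5% DMSO vehicle, duplicates. Readout: HIF1A transcript by qRT-PCR (Fluidigm array), housekeeping-normalised. Bidirectional curve fit vs DMSO baseline.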

[12] = read-out: 3-Hydroxy-3-Methylglutaryl-CoA Synthase 2 (HMGCS2), HMGCS2 (gene 3158); assay: LTEA_HepaRG_HMGCS2: Life Technologies and Expression Analysis (LTEA) Assay for 3-Hydroxy-3-Methylglutaryl-CoA Synthase 2 (HMGCS2) using HepaRG (AID 2283504)
How it was run: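 Human HepaRG cells in serum-free induction medium were exposed in duplicate for 48 h to 8-point half-log series from 100 uM top in 0.5% DMSO. HMGCS2 mRNA measured by TaqMan qRT-PCR, normalised to ACTB, GAPDH, POLR2A; bidirectional fit versus DMSO.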

HGF (gene 3082) = assay: LTEA_HepaRG_HGF: Life Technologies and Expression Analysis (LTEA) Assay for Hepatocyte Growth Facto (HGF) using HepaRG (AID 2283505)
How it was run: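 Differentiated HepaRG cells in serum-free induction medium exposed 48 h in duplicate, 8 half-log concentrations from 100 uM in 0.5% DMSO. HGF mRNA by qRT-PCR, normalised to ACTB, GAPDH, POLR2A; bidirectional fitting.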

[13] = read-out: Insulin Like Growth Factor 1 (IGF1), IGF1 (gene 3479); assay: LTEA_HepaRG_IGF1: Life Technologies and Expression Analysis (LTEA) Assay for Insulin Like Growth Factor 1 (IGF1) using HepaRG (AID 2283506)
How it was run: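 Using human HepaRG liver cells, IGF1 transcript induction or suppression is measured 48 h after dosing across eight concentrations capped at 100 uM. Values derive from bidirectional concentration-response fitting with DMSO as baseline.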

[14] = read-out: Intercellular Adhesion Molecule 1 (ICAM1), ICAM1 (gene 3383); assay: LTEA_HepaRG_ICAM1: Life Technologies and Expression Analysis (LTEA) Assay for Intercellular Adhesion Molecule 1 (ICAM1) using HepaRG (AID 2283507)
How it was run: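 Differentiated human HepaRG cells in serum-free induction medium exposed 48 h in duplicate to 8 half-log concentrations (top 100 uM, 0.5% DMSO). ICAM1 mRNA quantified by TaqMan qRT-PCR, normalized to ACTB, GAPDH and POLR2A; bidirectional fitting versus DMSO.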

[15] = read-out: Insulin-like growth factor-binding protein 1 (IGFBP1), IGFBP1 (gene 3484); assay: LTEA_HepaRG_IGFBP1: Life Technologies and Expression Analysis (LTEA) Assay for Insulin-like growth factor-binding protein 1 (IGFBP1) using HepaRG (AID 2283508)
How it was run: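 HepaRG cells, plated 48 h then switched to serum-free induction medium, exposed in duplicate for 48 h to 8-point half-log series from 100 uM in 0.5% DMSO. mRNA measured by qRT-PCR, normalized to ACTB/GAPDH/POLR2A; bidirectional fit versus DMSO.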

[16] = read-out: Interleukin 6 (IL6), IL6 (gene 3569); assay: LTEA_HepaRG_IL6: Life Technologies and Expression Analysis (LTEA) Assay for Interleukin 6 (IL6) using HepaRG (AID 2283509)
How it was run: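 HepaRG, ~100,000 cells/well, 48 h pre-culture; serum-free induction medium; cmpd 8-pt half-log from 100 uM, 0.5% DMSO, duplicate, 48 h. Lysis in RLT, TaqMan qRT-PCR; gain or loss vs DMSO.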

[17] = read-out: Interleukin 6 Receptor (IL6R), IL6R (gene 3570); assay: LTEA_HepaRG_IL6R: Life Technologies and Expression Analysis (LTEA) Assay for Interleukin 6 Receptor (IL6R) using HepaRG (AID 2283510)
How it was run: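 Concentration-response in human liver HepaRG cells: eight concentrations from 100 uM downward by half-logs, 48 h exposure, 0.5% DMSO vehicle. IL6R mRNA change measured by qRT-PCR and fitted in both directions relative to vehicle.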

[18] = read-out: Potassium channel subfamily K member 1 (KCNK1), KCNK1 (gene 3775); assay: LTEA_HepaRG_KCNK1: Life Technologies and Expression Analysis (LTEA) Assay for Potassium channel subfamily K member 1 (KCNK1) using HepaRG (AID 2283511)
How it was run: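 Gain or loss of KCNK1 mRNA is the read-out, quantified by qRT-PCR against three housekeeping genes after 48 h chemical treatment of human HepaRG liver cells. Concentrations ran from 100 uM downward in half-log steps, vehicle 0.5% DMSO.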

Measured: outcome

Cytochrome P450 3A7 (Homo sapiens), sequence (P24462 whole entry, looked up): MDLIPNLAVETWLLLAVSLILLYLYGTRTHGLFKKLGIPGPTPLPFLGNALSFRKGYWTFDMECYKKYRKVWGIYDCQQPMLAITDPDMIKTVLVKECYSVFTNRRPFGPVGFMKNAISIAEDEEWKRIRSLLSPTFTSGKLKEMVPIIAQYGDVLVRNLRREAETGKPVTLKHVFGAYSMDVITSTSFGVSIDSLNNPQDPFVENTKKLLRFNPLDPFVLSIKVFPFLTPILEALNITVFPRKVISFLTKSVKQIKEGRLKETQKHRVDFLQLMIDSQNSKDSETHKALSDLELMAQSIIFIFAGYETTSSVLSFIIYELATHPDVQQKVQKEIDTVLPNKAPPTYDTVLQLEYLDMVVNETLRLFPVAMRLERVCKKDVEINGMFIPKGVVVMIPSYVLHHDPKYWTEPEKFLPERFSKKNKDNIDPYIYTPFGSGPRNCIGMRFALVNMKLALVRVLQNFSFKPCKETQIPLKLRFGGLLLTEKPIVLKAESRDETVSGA
Hypoxia-inducible factor 1-alpha (Homo sapiens), sequence (Q16665 whole entry, looked up): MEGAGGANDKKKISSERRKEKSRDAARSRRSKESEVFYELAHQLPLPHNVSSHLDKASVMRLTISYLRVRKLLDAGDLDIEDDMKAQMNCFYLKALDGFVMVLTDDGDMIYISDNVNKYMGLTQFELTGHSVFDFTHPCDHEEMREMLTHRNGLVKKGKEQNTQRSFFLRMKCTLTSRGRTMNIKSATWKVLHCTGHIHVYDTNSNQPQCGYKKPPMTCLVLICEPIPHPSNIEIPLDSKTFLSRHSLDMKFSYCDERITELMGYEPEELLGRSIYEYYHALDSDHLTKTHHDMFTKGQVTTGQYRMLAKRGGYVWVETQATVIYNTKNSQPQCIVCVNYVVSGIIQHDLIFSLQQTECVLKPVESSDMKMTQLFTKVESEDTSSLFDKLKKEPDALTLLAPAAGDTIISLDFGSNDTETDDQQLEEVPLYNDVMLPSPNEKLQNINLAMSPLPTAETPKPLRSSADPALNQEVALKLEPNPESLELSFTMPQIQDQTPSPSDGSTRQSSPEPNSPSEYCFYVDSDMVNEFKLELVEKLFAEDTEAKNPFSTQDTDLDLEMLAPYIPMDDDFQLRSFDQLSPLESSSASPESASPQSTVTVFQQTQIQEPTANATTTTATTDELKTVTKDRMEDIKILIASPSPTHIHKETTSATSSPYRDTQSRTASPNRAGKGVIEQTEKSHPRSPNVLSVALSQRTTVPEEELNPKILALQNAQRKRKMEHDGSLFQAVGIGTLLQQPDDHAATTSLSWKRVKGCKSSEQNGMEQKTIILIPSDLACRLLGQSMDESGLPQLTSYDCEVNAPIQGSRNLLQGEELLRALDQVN

O=C(O)c1ccc([N+](=O)[O-])cc1
inactive: all assays above
